Results as given in ChEMBL document CHEMBL3988442, “University of Dundee, Small-Polar-MMV Screening Library” (2021).
Hit rate of the full screen: of about 48,000 compounds, about 13,000 (27%) showed an effect of 50% or more. Some of the results follow.

These molecules were tested on Wolbachia pipientis (assay: Anti-Wolbachia Cell-Based Screen). Conditions: 5 µM.
Assay type: functional
Set-up: scale not given: in the data most compounds retested in dose-response had high values
In the case of `CC(C)N1CCC(CC(=O)NCC2OCCc3ccccc32)CC1` (centres undefined), the “Percent Effect” value is reported as -17.34%. `CCn1ccnc1CN1CCN(c2ncnc3ccsc23)CC1C` (centres undefined) was tested, and the “Percent Effect” value was 11.61%. In the case of `COCc1ccccc1NC(=O)NCc1ccc(OCC2CC2)nc1`, the “Percent Effect” value is reported as 7.542%. `CS(=O)(=O)CCNC(=O)NCCc1cc2ccccc2o1` was tested, and the “Percent Effect” value was -10.03%. With `CC(C)N(C)S(=O)(=O)N1CCCC1C(=O)N1CCSCC1` (centres undefined) the “Percent Effect” value was -16.03%. With `O=C(N1CCOCC1)[C@@]12CCO[C@@H]1CCN(Cc1cccc(F)c1)C2.O=C(O)C(F)(F)F` the “Percent Effect” value was 102.7%. With `OCC(O)CSCc1ccc(Cl)cc1Cl` (centres undefined) the “Percent Effect” value was -1.817%. For `CNC(=O)c1nc2c(s1)CCN(C(=O)c1ccc(OC)cc1)CC2`, the “Percent Effect” value was -5.332%. In the case of `Cc1ccc(S(=O)(=O)NCC2CNCCOC2)cc1Cl` (centres undefined), the “Percent Effect” value is reported as -1.884%. For `CCn1nnc2c1C(COCCN(C)C)CN(Cc1ccco1)C2.O=C(O)C(F)(F)F.O=C(O)C(F)(F)F` (centres undefined), the “Percent Effect” value was 92.71%. In the case of `COc1ccc(OCC(=O)NC(C)c2ccc(F)cc2)c(C(=O)O)c1` (centres undefined), the “Percent Effect” value is reported as -8.723%. In the case of `CC(O)C(=O)N1CCC(c2nccn2Cc2cscn2)CC1` (centres undefined), the “Percent Effect” value is reported as -11.64%. In the case of `O=C1COc2c(cccc2C(=O)N2CCCCC2Cn2cccn2)N1` (centres undefined), the “Percent Effect” value is reported as -1.784%. For `Cn1nnc2c1C(COCC1CC1)CN(C(=O)CC1=CCCCC1)C2` (centres undefined), the “Percent Effect” value was -19.61%. With `Cn1cc(CCCN2CCN(Cc3cccc(O)c3)CC2)cn1` the “Percent Effect” value was 5.998%. `Cc1cccc(-c2noc(CN3CCCC3Cn3cccn3)n2)c1` (centres undefined) was tested, and the “Percent Effect” value was 3.964%. For `Cc1ccc(C)c(OCC(O)Cn2ncc3cnn(C)c(=O)c32)c1` (centres undefined), the “Percent Effect” value was -5.252%. `CN(C)CCn1c(=O)n(C)c(=O)c2ccccc21.Cl` was tested, and the “Percent Effect” value was 110%. For `Cc1csc(N2CCC(CCN3CCCC3=O)CC2)n1`, the “Percent Effect” value was 99.55%. `CC(C)NC(=O)C1CCc2nnc(CNC(=O)c3cccnc3)n21` (centres undefined) was tested, and the “Percent Effect” value was 109.4%. `COc1ccc(Br)c(C(=O)N2CCC(c3n[nH]c(C4CC4)n3)CC2)c1` was tested, and the “Percent Effect” value was 9.985%. With `Cc1ccc(NC(=O)[C@H]2C[C@H](C(=O)O)CN(CC(C)C)C2)cn1` the “Percent Effect” value was 103.8%. `O=C(c1cccc(=O)[nH]1)N(Cc1ccsc1)CC1CCCO1` (centres undefined) was tested, and the “Percent Effect” value was -26.62%. In the case of `CNC(=O)[C@@H]1C[C@H](N)CN1S(=O)(=O)c1cc(Cl)cc(Cl)c1O`, the “Percent Effect” value is reported as -28.57%. With `CCc1ccc(S(=O)(=O)NCC2CCN(c3cnccn3)CC2)s1` the “Percent Effect” value was 118.2%. For `Cc1cc(C)n(CCC(=O)OCC(=O)N2CCc3sccc3C2)n1`, the “Percent Effect” value was 1.296%. In the case of `CS(=O)(=O)c1cccc(Cl)c1C(=O)NCCN1C(=O)CCC1=O`, the “Percent Effect” value is reported as -4.304%. With `Cn1ccc(CN2CCC(NC(=O)Cc3ccccc3)CC2)cc1=O` the “Percent Effect” value was -4.576%. For `CS(=O)(=O)N1CCCC12CCCN(C(=O)c1ccc3[nH]ccc3c1)C2` (centres undefined), the “Percent Effect” value was 11.97%.
